# Unmarked numbers belong to inactive results.
# Test system: Pectobacterium parmentieri SCC3193
# Assay: DuctApe activity index (growth/respiration on compound as sole nutrient source, blank-subtracted) (activity index (0-3)); higher = stronger utilization of the compound, active = 3 or more
# Settings: nutrient role (plate category): carbon
# Method: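 Biolog Phenotype Microarray plates PM1, PM2A (carbon), PM3 (nitrogen) and PM4 (phosphorus/sulfur) inoculated with P. parmentieri SCC3193 in M9-C minimal salts medium with Biolog dye A, and read in the OmniLog for 46 h. Each well was tested in triplicate and the experiment was run twice. DuctApe computed a blank-subtracted activity index (AV, 0-3) from the mean curves; growth is positive at AV >= 3 and negative at AV <= 2.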
row,Compound,DuctApe activity index
1,OC[C@@H](O)[C@@H](O[C@@H]1O[C@H](CO)[C@H](O)[C@H](O)[C@H]1O)[C@H](O)[C@@H](O)CO [D-Lactitol],0
2,O=C(O)C(=O)O [Oxalic acid],0
3,C=C(CC(=O)O)C(=O)O [Itaconic acid],0
4,C[C@@H](O)CC(=O)O [b-Hydroxybutyric acid],0
5,O=C(O)[C@H](O)[C@@H](O)[C@H](O)[C@H](O)CO[C@H]1O[C@H](CO)[C@H](O)[C@H](O)[C@H]1O [Melibionic acid],0
6,OCC1(O)OC[C@@H](O)[C@@H](O)[C@H]1O (stereo partly drawn) [D-Psicose],3 (active)
7,OC[C@H]1O[C@@H](Oc2ccc(O)cc2)[C@H](O)[C@@H](O)[C@@H]1O [Arbutin],3 (active)
8,CC(=O)N[C@@H](CO)[C@@H](O)[C@H](O)[C@H](O)CO [N-Acetyl-D-Glucosaminitol],0
9,O=C(O)[C@H]1O[C@@H](O)[C@H](O)[C@@H](O)[C@H]1O [Pectin],3 (active)
10,OC[C@H]1O[C@H](OC[C@H]2O[C@H](OC[C@H]3O[C@H](O[C@]4(CO)O[C@H](CO)[C@@H](O)[C@@H]4O)[C@H](O)[C@@H](O)[C@@H]3O)[C@H](O)[C@@H](O)[C@H]2O)[C@H](O)[C@@H](O)[C@H]1O [Stachyose],3 (active)
11,COC(=O)CCC(=O)O [Mono-Methylsuccinate],2
12,C[C@H](O)C(=O)O [L-Lactic acid],2
13,CO[C@@H]1OC[C@@H](O)[C@H](O)[C@H]1O [b-Methyl-D-Xyloside],0
14,CO[C@H]1O[C@H](CO)[C@H](O)[C@H](O)[C@H]1O [a-Methyl-D-Galactoside],3 (active)
15,O=C(O)c1ccc(O)cc1 [4-Hydroxybenzoic acid],0
16,O=C(O)CC(=O)O [Malonic acid],0
17,OC1OC[C@@H](O)[C@H](O)[C@H]1O (stereo partly drawn) [D-Xylose],3 (active)
18,OC[C@@H](O)[C@H](O)[C@@H](O)CO [Xylitol],0
19,O=C1O[C@H]([C@@H](O)CO)[C@@H](O)[C@@H]1O [L-Galactonic acid-g-Lactone],3 (active)
20,O=C(O)[C@@H](O)[C@H](O)[C@H](O)[C@@H](O)C(=O)O [Mucic acid],3 (active)
21,O=C(O)[C@@H](O)[C@@H](O)[C@H](O)[C@@H](O)C(=O)O [D-Saccharic acid],3 (active)

# Same assay, conditions: nutrient role (plate category): nitrogen
row,Compound,DuctApe activity index
1,C[C@H](N)C(=O)N[C@@H](CC(=O)O)C(=O)O,1
2,C[C@H](N)C(=O)N[C@@H](CCC(=O)O)C(=O)O,1
3,CCCCN [N-Butylamine],0

# Same assay, conditions: nutrient role (plate category): phosphate & sulphur
row,Compound,DuctApe activity index
1,Nc1nc2c(ncn2[C@@H]2O[C@H](CO)[C@@H](O)[C@H]2OP(=O)(O)O)c(=O)[nH]1 [Guanosine 2`-Monophosphate],2
2,C[S+]([O-])CC[C@H](N)C(=O)O (stereo partly drawn) [L-Methionine Sulfoxide],1
3,CS(=O)(=O)O [Methane Sulfonic acid],0
4,O=C(O)C(O)COP(=O)(O)O [D-3-Phospho-Glyceric acid],2
5,O=C(O)C(CO)OP(=O)(O)O [D-2-Phospho-Glyceric acid],2
6,O=S(=O)(O)CCO [2-Hydroxyethane Sulfonic acid],1
7,O=c1ccn([C@@H]2O[C@H](CO)[C@@H](O)[C@H]2OP(=O)(O)O)c(=O)[nH]1 [Uridine 2`-Monophosphate],2
8,O=P(O)(O)CP(=O)(O)O [Methylene Diphosphonic acid],0
9,N[C@@H](CSCSC[C@H](N)C(=O)O)C(=O)O [L-Djenkolic acid],1
10,"CSCCC(NC(C)=O)C(=O)O (racemic) [N-Acetyl-D,L-Methionine]",2
11,C=C(OP(=O)(O)O)C(=O)O [Phosphoenol Pyruvate],2
12,NCCS(=O)(=O)O [Taurine],1

# Source: the supplement of paper PMC6518042
